Each structure is given as a SMILES string. Where “and” joins values, the source holds several entries; their conditions need not be identical. Equal entries are not always repeated. A structure can be active in one record and inactive in another. Calls of active or inactive are those of the source. Rule for the calls: active = hit-call score of the fitted dose curve at least 0.9, where 1 is the maximum; inactive = score below 0.9.

The nature of this assay: BSK_MyoF_SRB: Viability Assessment in the BioMAP Diversity Plus: MyoF Assay (AID 2284267). The note with it: primary human lung fibroblasts. The method, then: BSK_MyoF is a cell-based, multiplexed-readout assay that uses lung fibroblasts, […], with measurements taken at 24 hours after chemical dosing in a microplate: 96-well plate.BSK_MyoF_SRB is an assay component measured in the BSK_MyoF assay. It measures 0.1% sulforhodamine related to cell death using Sulforhodamine staining technology.Data from the assay component BSK_MyoF_SRB was analyzed at the endpoint, BSK_MyoF_SRB, in the positive analysis fitting direction relative to DMSO as the negative control and baseline of activity. Using a type of viability reporter, gain or loss-of-signal activity can be used to understand protein changes. To generalize the intended target to other relatable targets, this assay endpoint is annotated to the 'cell morphology' intended target family, where the subfamily is 'cell conformation'.
The levels of cell surface (or secreted, indicated by the prefix "s") biomarker endpoints were measured by ELISA. Overt cytotoxicity to cells in confluent adherent cultures (all systems other than the BT system) was assessed by measuring total protein levels using sulforhodamine B (SRB) staining in parallel cultures at the time of biomarker measurements, indicated as SRB endpoints. For proliferation assays for adherent cell types, individual cell types are cultured at sub-confluence and relative cell numbers quantified by SRB staining at time points optimized for each system (48 h: 3C and CASM3C systems; 72 h: BT and HDF3CGF systems; 96 h: SAg system). SRB was performed by staining cells with 0.1% SRB after fixation with 10% TCA and reading wells at 560 nm.Viability and proliferation of PBMC (T cells) was quantified by Alamar Blue reduction for the SAg and BT systems. For PBMC viability (referred to as PBMC Cytotoxicity within the assay endpoint names), cells were plated (75,000/well in a 96-well plate) and then chemical samples added for 1 h before addition of activators, SEB and TSST-1 (20 ng/mL final concentration each). Cells were incubated for 90 h. Then, Alamar Blue (20 uL/well) (Invitrogen, Cat DAL1100) was added for 6 h, and the plates were read with a fluorescence microplate reader at 546/580 nm (excitation/emission). For PBMC proliferation, cells were plated and activated as above but incubated for only 16 h prior to addition of Alamar Blue. Plates were read after 6 h.
The AC50 is the midpoint of the concentration-response curve, whichever way the signal moves. Turning to `C=CC(=O)OCC(F)(F)C(F)F`, the AC50 was 41.2 µM (active) and the result was inactive.
In the case of `CCCCC(CC)COC(=O)c1c(Br)c(Br)c(Br)c(Br)c1C(=O)OCC(CC)CCCC` (centres undefined), the outcome was inactive.
Still for that read-out and setting: next, `NC(=O)C(F)(F)C(F)(F)F`: “inactive”.
As to `O=P(OCC(Br)CBr)(OCC(Br)CBr)OCC(Br)CBr` (centres undefined), the result was inactive.
In the case of `CCOP(=S)(OCC)SCS(=O)(=O)CC`, the outcome was inactive.
With `CCCCC(CC)COP(=O)(Oc1ccccc1)Oc1ccccc1` (centres undefined), the AC50 was 8.43 µM (active).
`O=S1(=O)OCC2C(CO1)C1(Cl)C(Cl)=C(Cl)C2(Cl)C1(Cl)Cl` (centres undefined): the outcome was inactive.
On to `Nc1ccc([N+](=O)[O-])cc1Cl`, for which the result was inactive.
Regarding `O=C(O)C(F)(OC(F)(F)C(F)(F)C(F)(F)F)C(F)(F)F` (centres undefined), the result was inactive.
Consider `Cc1ccc2c(c1N)C(=O)c1ccccc1C2=O`, for which the outcome was inactive.
For the compound `CC(C)Nc1ccc(Nc2ccccc2)cc1`, the AC50 is 20 µM (active).
Regarding `O=C(O)C(F)(F)OC(F)(F)C(F)(F)OC(F)(F)F`, the outcome was inactive.
The same measure, in the same setting: the value for `CCOP(=S)(OCC)SCSc1ccc(Cl)cc1` was “inactive”; that for `OCC(F)(F)OC(F)(F)C(F)(F)OC(F)(F)CO` was “inactive”; that for `CCCCOCCOP(=O)(OCCOCCCC)OCCOCCCC` was “inactive”.
Same read-out and setting: next, `CCOP(=S)(OCC)SCn1nnc2ccccc2c1=O`: “inactive”.
On the same count and under the same terms, next, `O=C(O)C(F)(F)C(F)(F)C(=O)O`: “inactive”.
`COP(=O)(O)OC`: the outcome was inactive.
Still for that read-out and setting: the value for `O=C(O)C=CC(F)(C(F)(F)F)C(F)(F)F` was “inactive”.
Consider `CC(C)(C)c1ccccc1OP(=O)(Oc1ccccc1)Oc1ccccc1`, for which the AC50 is 20 µM (active).
On to `OCC(F)(F)OC(F)(F)C(F)(F)OC(F)(F)C(F)(F)OC(F)(F)CO`, for which the outcome was inactive.
On to `O=c1ssc(Cl)c1Cl`, for which the concentration at half-maximal activity (AC50) was 5.58 µM (active).
Consider `CCOP(=S)(S)OCC`, for which the result was inactive.
For the compound `CCOP(=S)(NC(C)C)Oc1ccccc1C(=O)OC(C)C` (centres undefined), the outcome was inactive.
For `CC(Cl)CN(C)C` (centres undefined), the outcome was inactive.
As to `C=CC(=O)OCC(CC)(COC(=O)C=C)COC(=O)C=C`, the AC50 is 2.91 µM (active).
For the compound `CC(O)C(F)(F)C(F)(F)F` (centres undefined), the result was inactive.
With `FC(F)(F)C(F)(C(F)(F)F)C(F)(F)C(F)(F)CC1CO1` (centres undefined), the result was inactive.
The same measure, in the same setting: the value for `Cc1c([N+](=O)[O-])cc2c(c1[N+](=O)[O-])C(C)(C)CC2(C)C` was “inactive”; that for `COP(N)(=S)OC` was “inactive”.
Consider `N#Cc1c(-c2ccc(Cl)cc2)[nH]c(C(F)(F)F)c1Br`, for which the AC50 is 0.802 µM (active).
Regarding `COC(=O)C(F)(F)C(F)(F)OC(F)(C(F)(F)F)C(F)(F)OC(F)=C(F)F` (centres undefined), the outcome was inactive.
Same read-out and setting: the value for `c1ccc2c(c1)sc1ccccc12` was “inactive”; that for `O=C(O)C(F)(F)OC(F)(F)C(F)(F)OC(F)(F)C(=O)O` was “inactive”.
The same measure, in the same setting: next, `O=S(=O)(F)C(F)(F)C(F)(F)C(F)(F)C(F)(F)C(F)(F)C(F)(F)C(F)(F)C(F)(F)F`: “inactive”.
Regarding `OCC(F)(F)OC(F)(F)C(F)(F)OC(F)(F)C(F)(F)OC(F)(F)F`, the AC50 is 21.9 µM (active) and 21.6 µM (active).
Same read-out and setting: next, `ClC(Cl)=C(c1ccc(Cl)cc1)c1ccccc1Cl`: 6.71 µM (active).
Turning to `N#Cc1cc([N+](=O)[O-])ccc1N`, the outcome was inactive.

The record behind these values is PubChem BioAssay (EPA / NIEHS).
